# Experimental data from PubChem BioAssay (NCATS).
# Inconclusive results are not listed. Calls of active or inactive are those of the source. Unless noted, calls follow the shape of the full dose curve.
# Assays:
# [1] = qHTS drug screen for cell cycle checkpoint inhibitors in PARPi-resistant BRCA-mutant ovarian cancer cell lines. (AID 1963452); conditions: PEO1/OlaR viability, CellTiter-Glo luminescence, 96 h, stronger effect = lower value
# Summary of the method: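 PEO1, PEO4 and PEO1/OlaR ovarian cancer cells, 600 per well, exposed 96 h at 37C to a dilution series. Viability read by CellTiter-Glo luminescence, normalized to DMSO and empty wells; activity summarized as Z-AUC.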
# [2] = qHTS for identification of novel therapeutic agents for treatment of microphthalmiaassociated transcription factor (MiT) renal cell carcinoma (RCC) (AID 1963991); conditions: CellTiter-Glo, 48 h; for z-score: stronger effect = lower value; also: potency is read from the fitted curve at half-maximal effect
# Summary of the method: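 Three TFE3-fusion RCC lines (UOK109, UOK124, UOK145), 500 cells/well in complete medium, were treated with MIPE 4.0 compounds for 48 hours at 37 C. Viability was by CellTiter-Glo luminescence, normalized to DMSO (100%) and empty wells (0%); curves fitted over 11 concentrations.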
# [3] = qHTS profiling for inhibitors of Plasmodium falciparum proliferation (AID 504749; active = well fitted inhibition curve with a large enough effect;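 also: 0% = DMSO vehicle and full inhibition = artemisinin control; nearly all actives have a fitted effect of over 60% in size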); conditions: P. falciparum in erythrocytes, SYBR Green DNA, 72 h; at 12.8 µM (top of the series); parasite line A
# Summary of the method: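 SYBR Green fluorescence of parasite DNA, read after lysis and overnight dark incubation, measured growth over 72 h in erythrocyte culture at 0.3% parasitemia and 2.5% hematocrit. Data normalised to DMSO and 0.29 uM artemisinin, with plate-drift correction.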
# [4] = measured here: PEO1 parental Z-AUC
# [5] = TFE3-RCC UOK109 viability, measured here: UOK109 Z-AUC
# [6] = TFE3-RCC viability, measured here: UOK124 Z-AUC
# [7] = TFE3-RCC viability, measured here: UOK145 Z-AUC
smiles,measurement,setting,value
N[C@H](CSC(c1ccccc1)(c1ccccc1)c1ccccc1)C(=O)O,Z-AUC,[1],0.731 (inactive)
same,Z-AUC,[1]; [4],0.902
same,Z-AUC,[1]; measured here: PEO4 Z-AUC,0.85
CS(=O)c1ccc(-c2nc(-c3ccc(F)cc3)c(-c3ccncc3)[nH]2)cc1 (stereo not given),Z-AUC,[1],0.509 (inactive)
same,Z-AUC,[1]; [4],0.495
same,Z-AUC,[1]; measured here: PEO4 Z-AUC,0.786
CC(=O)OC1C(C)OC(Oc2c(-c3ccc(O)cc3)oc3cc(O)cc(O)c3c2=O)C(O)C1OC(C)=O (stereo not given),Z-AUC,[1],-0.58 (inactive)
same,Z-AUC,[1]; [4],-0.801
same,Z-AUC,[1]; measured here: PEO4 Z-AUC,-0.512
Clc1ccc(CCC(Cn2ccnc2)Sc2c(Cl)cccc2Cl)cc1 (stereo not given),Z-AUC,[1],1.27 (inactive)
same,Z-AUC,[1]; [4],0.807
same,Z-AUC,[1]; measured here: PEO4 Z-AUC,0.874
CN1[C@@H]2CCC[C@@H]1CC(NC(=O)c1nn(C)c3ccccc13)C2 (stereo not given in full),Z-AUC,[1],-0.105 (inactive)
same,Z-AUC,[1]; [4],-0.292
same,Z-AUC,[1]; measured here: PEO4 Z-AUC,0.149
same,z-score,[2]; [5],0.506
same,z-score,[2]; [6],0.637
same,z-score,[2]; [7],0.0896
O=c1cc(-c2cccc3c2Sc2ccccc2S3)oc(N2CCOCC2)c1,Z-AUC,[1],1.05 (inactive)
same,Z-AUC,[1]; [4],1.03
same,Z-AUC,[1]; measured here: PEO4 Z-AUC,0.875
O=C1C(Cl)=C(NCCN2CCOCC2)C(=O)c2ncccc21,Z-AUC,[1],-1.13 (inactive)
same,Z-AUC,[1]; [4],-1.16
same,Z-AUC,[1]; measured here: PEO4 Z-AUC,-1.1
C=C1C(=O)[C@@]23C(CC[C@@H]1[C@H]2O)[C@@]12CO[C@]3(O)[C@@H](O)[C@@H]1C(C)(C)CC[C@@H]2O (stereo not given in full),Z-AUC,[1],-0.857 (inactive)
same,Z-AUC,[1]; [4],-1.05
same,Z-AUC,[1]; measured here: PEO4 Z-AUC,-1.08
C[N+](C)(C)CC(=O)O,Z-AUC,[1],-0.734 (inactive)
same,Z-AUC,[1]; [4],0.456
same,Z-AUC,[1]; measured here: PEO4 Z-AUC,-0.678
CC(C)(C)Cn1c(N)nc2ccc(-c3[nH]c(C(C)(C)C)nc3-c3ccc(F)cc3)nc21,Z-AUC,[1],-0.716 (inactive)
same,Z-AUC,[1]; [4],-1.14
same,Z-AUC,[1]; measured here: PEO4 Z-AUC,-1.15
Clc1cc(Cl)cc(CNc2ncncc2-c2ccc3c(c2)OCO3)c1,Z-AUC,[1],0.335 (inactive)
same,Z-AUC,[1]; [4],-0.24
same,Z-AUC,[1]; measured here: PEO4 Z-AUC,-0.467
O=c1cc(CN2CCOCC2)occ1OCCCCCSc1ccnc2cc(C(F)(F)F)ccc12,Z-AUC,[1],-0.111 (inactive)
same,Z-AUC,[1]; [4],-0.421
same,Z-AUC,[1]; measured here: PEO4 Z-AUC,-0.0909
CCCCCNC(=O)N1CCC(CN(Cc2ccc(Cl)cc2)Cc2ccc([N+](=O)[O-])s2)C1 (stereo not given),Z-AUC,[1],-0.865 (inactive)
same,Z-AUC,[1]; [4],0.128
same,Z-AUC,[1]; measured here: PEO4 Z-AUC,-0.734
COc1cccc(-c2cc(=O)c3ccccc3o2)c1N,Z-AUC,[1],-0.672 (inactive)
same,Z-AUC,[1]; [4],-0.47
same,Z-AUC,[1]; measured here: PEO4 Z-AUC,-0.869
O=c1cc(-c2ccccc2)oc2cc(O)cc(O)c12,Z-AUC,[1],1.05 (inactive)
same,Z-AUC,[1]; [4],1.12
same,Z-AUC,[1]; measured here: PEO4 Z-AUC,1.3
same,z-score,[2]; [5],0.364
same,z-score,[2]; [6],0.638
same,z-score,[2]; [7],0.538
COc1ccc(-n2c(C)c([N+](=O)[O-])c3ccc(O)cc32)cc1,Z-AUC,[1],-0.721 (inactive)
same,Z-AUC,[1]; [4],-0.631
same,Z-AUC,[1]; measured here: PEO4 Z-AUC,-0.862
same,z-score,[2]; [5],0.538
same,z-score,[2]; [6],0.575
same,z-score,[2]; [7],0.643
O=C(O)C(O)Cc1ccc(O)c(O)c1 (stereo not given),Z-AUC,[1],0.82 (inactive)
same,Z-AUC,[1]; [4],1.05
same,Z-AUC,[1]; measured here: PEO4 Z-AUC,0.735
same,z-score,[2]; [5],0.888
same,z-score,[2]; [6],1.07
same,z-score,[2]; [7],1.23
COc1cc2nc(-c3ccc(N4CCN(C)CC4)cc3)nc(NCCN3CCOCC3)c2cc1OC,Z-AUC,[1],-0.0476 (inactive)
same,Z-AUC,[1]; [4],-0.00961
same,Z-AUC,[1]; measured here: PEO4 Z-AUC,-0.573
same,Potency,"[2]; TFE3-RCC UOK109 viability, active = Z-AUC below -0.8 in all three lines",1.18 µM (active)
same,z-score,[2]; [5],-1.15
same,z-score,[2]; [6],-1.85
same,z-score,[2]; [7],-1.4
Clc1ccc(Cn2c(CN3CCCC3)nc3ccccc32)cc1,Z-AUC,[1],1.16 (inactive)
same,Z-AUC,[1]; [4],0.912
same,Z-AUC,[1]; measured here: PEO4 Z-AUC,1.11
same,"activity, negative = inhibition",[3],5.36% (inactive)
O=C(NC1CCOCC1)c1ccc(-c2cc(-c3cn[nH]c3-c3ccccn3)ccn2)cc1,z-score,[2]; [5],0.905
same,z-score,[2]; [6],1.11
same,z-score,[2]; [7],0.561
Nc1ncnc2c1ncn2[C@@H]1O[C@H](CO)C[C@@H]1O,z-score,[2]; [5],0.12
same,z-score,[2]; [6],0.223
same,z-score,[2]; [7],0.00458
CO[C@H]1C[C@@H]2CC[C@@H](C)[C@@](O)(O2)C(=O)C(=O)N2CCCC[C@@H]2C(=O)O[C@H]([C@@H](C)C[C@@H]2CC[C@H](O)[C@H](OC)C2)CC(=O)[C@H](C)C=C(C)[C@@H](O)[C@@H](OC)C(=O)[C@H](C)C[C@H](C)C=CC=CC=C1C,Z-AUC,[1],-0.986 (inactive)
same,Z-AUC,[1]; [4],-0.581
same,Z-AUC,[1]; measured here: PEO4 Z-AUC,-0.84
same,z-score,[2]; [5],-0.128
same,z-score,[2]; [6],1.08
same,z-score,[2]; [7],-0.61
Cc1ccccc1C(C(=O)NC1CCCCC1)N(C(=O)Cn1ccnc1C)c1cccc(F)c1 (stereo not given),Z-AUC,[1],0.113 (inactive)
same,Z-AUC,[1]; [4],0.941
same,Z-AUC,[1]; measured here: PEO4 Z-AUC,0.654
same,z-score,[2]; [5],0.6
same,z-score,[2]; [6],0.139
same,z-score,[2]; [7],0.682
O=C(Nc1c(Cl)cncc1Cl)c1ccc(OC(F)F)c(OCC2CC2)c1,z-score,[2]; [5],-0.715
same,z-score,[2]; [6],0.259
same,z-score,[2]; [7],0.585
O=C1C[C@@H](c2ccc(O)cc2)Oc2cc(O)cc(O)c21,Z-AUC,[1],0.649 (inactive)
same,Z-AUC,[1]; [4],1.18
same,Z-AUC,[1]; measured here: PEO4 Z-AUC,1.28
same,z-score,[2]; [5],0.38
same,z-score,[2]; [6],0.851
same,z-score,[2]; [7],0.18
Clc1ccc(-c2nc3sccn3c2C=NOCc2ccc(Cl)c(Cl)c2)cc1,z-score,[2]; [5],0.77
same,z-score,[2]; [6],0.598
same,z-score,[2]; [7],0.227
C[C@@H]1CCN(C(=O)CC#N)C[C@H]1N(C)c1ncnc2[nH]ccc12,z-score,[2]; [5],-0.116
same,z-score,[2]; [6],0.39
same,z-score,[2]; [7],-0.115
O=C(CCc1ccc(O)cc1)c1c(O)cc(O)cc1O[C@@H]1O[C@H](CO)[C@H](O)[C@H](O)[C@H]1O,z-score,[2]; [5],-0.101
same,z-score,[2]; [6],0.0784
same,z-score,[2]; [7],-0.273
